This is an account of results in paper PMC7862700, “An all-to-all approach to the identification of sequence-specific readers for epigenetic DNA modifications on cytosine”.

Test in all cases: DAPPL (digital affinity profiling via proximity ligation, sequencing); 10 mM Tris-HCl pH 7.5, 50 mM NaCl, 1 mM DTT, 4% glycerol, room temperature, 30 min; GST-TFs on glutathione beads, 16-mer random dsDNA library, 0.1% formaldehyde crosslink after washing; high values mean tight binding
One assay concerns the target T1, FEV (Homo sapiens, UniProt Q99581 1-238).
T1 sequence: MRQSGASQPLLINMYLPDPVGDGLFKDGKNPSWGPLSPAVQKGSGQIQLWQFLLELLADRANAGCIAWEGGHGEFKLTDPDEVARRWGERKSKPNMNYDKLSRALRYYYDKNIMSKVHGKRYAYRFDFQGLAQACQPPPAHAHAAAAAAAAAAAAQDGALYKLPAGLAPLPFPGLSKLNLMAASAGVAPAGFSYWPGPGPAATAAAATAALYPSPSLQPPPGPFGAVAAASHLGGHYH
Particulars: protein: recombinant; tags: N-terminal GST; dsDNA, one strand shown. In a few lines:
(§1)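 In yeast, human transcription factors were expressed with a GST fusion, then pulled down on glutathione beads and given DNA barcodes. Pooled with a tag-only sample, they were exposed to 200 nmole of a 16-mer random double-stranded DNA library (Tris/NaCl/DTT/glycerol buffer, room temperature, 30 min), washed, crosslinked with 0.1% formaldehyde, proximity-ligated using BsaI/T4 ligase for 1 h at 37 °C, PCR-amplified and read on an Illumina NextSeq500. Each hexamer's frequency of reads for a factor, divided by the matching frequency for the tag-only sample, gives the binding signal.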

The target in another assay is ETV5 (Homo sapiens, UniProt P41161 1-510). Particulars: protein: recombinant; tags: N-terminal GST; dsDNA, one strand shown. The essentials: as §1
A further assay addresses HSF1 (Homo sapiens, UniProt Q00613 1-529). Conditions: protein: recombinant; tags: N-terminal GST; chain copies: 3; dsDNA, one strand shown. In a few lines: as §1
A further assay has as its target T2, SPIC (Homo sapiens, UniProt Q8N5J4 1-248).
T2 sequence: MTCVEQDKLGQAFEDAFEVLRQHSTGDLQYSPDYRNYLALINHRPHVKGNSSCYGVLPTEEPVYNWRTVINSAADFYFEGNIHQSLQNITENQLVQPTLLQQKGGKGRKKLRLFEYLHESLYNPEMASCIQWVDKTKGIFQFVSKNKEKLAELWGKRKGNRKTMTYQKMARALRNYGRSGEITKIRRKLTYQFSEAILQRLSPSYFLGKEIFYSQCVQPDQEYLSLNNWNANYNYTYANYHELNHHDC
Conditions: protein: recombinant; tags: N-terminal GST; dsDNA, one strand shown. The essentials: as §1

The next assay deals with ELF4 (Homo sapiens, UniProt Q99607 1-663). Conditions: protein: recombinant; tags: N-terminal GST; dsDNA, one strand shown. In a few lines:
as §1

The target of another assay is T3, ELK4 (Homo sapiens, UniProt P28324-2 1-405).
T3 sequence: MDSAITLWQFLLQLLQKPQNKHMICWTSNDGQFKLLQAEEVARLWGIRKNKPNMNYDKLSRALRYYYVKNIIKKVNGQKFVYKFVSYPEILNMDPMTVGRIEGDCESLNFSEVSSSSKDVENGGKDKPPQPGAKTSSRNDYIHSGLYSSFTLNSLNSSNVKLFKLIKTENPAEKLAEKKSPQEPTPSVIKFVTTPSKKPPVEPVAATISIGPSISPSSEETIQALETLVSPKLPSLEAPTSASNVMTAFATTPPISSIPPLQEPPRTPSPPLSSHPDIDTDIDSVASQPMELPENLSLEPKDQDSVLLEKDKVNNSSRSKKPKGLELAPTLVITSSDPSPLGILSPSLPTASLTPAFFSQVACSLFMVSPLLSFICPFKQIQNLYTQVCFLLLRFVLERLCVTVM
Conditions: protein: recombinant; tags: N-terminal GST; dsDNA, one strand shown. The essentials:
as §1

Another assay has as its target T4, ETV2 (Homo sapiens, UniProt O00321 1-342).
T4 sequence: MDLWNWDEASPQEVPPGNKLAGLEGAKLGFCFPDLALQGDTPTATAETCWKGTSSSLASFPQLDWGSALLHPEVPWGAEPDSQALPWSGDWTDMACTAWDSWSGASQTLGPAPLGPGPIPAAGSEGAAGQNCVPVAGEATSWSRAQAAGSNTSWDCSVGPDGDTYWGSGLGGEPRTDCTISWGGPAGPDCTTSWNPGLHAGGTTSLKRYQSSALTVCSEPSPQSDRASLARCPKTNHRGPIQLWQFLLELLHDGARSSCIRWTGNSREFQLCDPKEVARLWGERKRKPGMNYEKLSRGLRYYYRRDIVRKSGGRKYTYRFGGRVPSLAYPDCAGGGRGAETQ
Conditions: protein: recombinant; tags: N-terminal GST; dsDNA, one strand shown. The essentials:
as §1

Another assay deals with T5, ELF3 (Homo sapiens, UniProt P78545 1-371).
T5 sequence: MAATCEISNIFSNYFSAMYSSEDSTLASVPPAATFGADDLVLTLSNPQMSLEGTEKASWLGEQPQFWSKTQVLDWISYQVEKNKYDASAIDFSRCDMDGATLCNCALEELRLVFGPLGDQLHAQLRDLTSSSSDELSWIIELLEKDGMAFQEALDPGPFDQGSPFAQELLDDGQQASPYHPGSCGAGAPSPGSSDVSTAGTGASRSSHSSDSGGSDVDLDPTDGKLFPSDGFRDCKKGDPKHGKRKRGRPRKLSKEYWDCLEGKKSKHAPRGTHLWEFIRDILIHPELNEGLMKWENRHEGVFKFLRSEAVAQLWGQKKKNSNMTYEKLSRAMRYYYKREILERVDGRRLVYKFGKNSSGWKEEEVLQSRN
Conditions: protein: recombinant; tags: N-terminal GST; dsDNA, one strand shown. The essentials: as §1

For another assay, the target named is CRX (Homo sapiens, UniProt O43186 1-299). Conditions: protein: recombinant; tags: N-terminal GST; dsDNA, one strand shown. The essentials: as §1
The target in a further assay is ETV1 (Homo sapiens, UniProt P50549 1-477). Particulars: protein: recombinant; tags: N-terminal GST; dsDNA, one strand shown. In a few lines:
as §1

A further assay deals with T6, ERF (Homo sapiens, UniProt P50548 1-548).
T6 sequence: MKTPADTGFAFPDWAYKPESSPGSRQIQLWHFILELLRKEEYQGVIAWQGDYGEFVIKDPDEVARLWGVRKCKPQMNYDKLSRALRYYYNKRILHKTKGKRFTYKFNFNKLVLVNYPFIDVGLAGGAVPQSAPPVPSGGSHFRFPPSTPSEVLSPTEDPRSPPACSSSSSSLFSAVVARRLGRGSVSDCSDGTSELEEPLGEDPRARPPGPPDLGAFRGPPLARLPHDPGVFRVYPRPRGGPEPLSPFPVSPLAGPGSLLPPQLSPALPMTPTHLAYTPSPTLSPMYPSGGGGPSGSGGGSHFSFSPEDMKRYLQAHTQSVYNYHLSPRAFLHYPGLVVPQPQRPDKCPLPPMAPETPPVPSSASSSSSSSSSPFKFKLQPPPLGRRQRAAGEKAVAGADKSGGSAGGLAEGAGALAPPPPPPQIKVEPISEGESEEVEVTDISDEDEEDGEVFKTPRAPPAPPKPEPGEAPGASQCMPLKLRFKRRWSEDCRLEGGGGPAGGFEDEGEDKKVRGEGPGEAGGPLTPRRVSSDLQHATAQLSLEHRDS
Particulars: protein: recombinant; tags: N-terminal GST; dsDNA, one strand shown. The essentials:
as §1

A further assay concerns the target T7, ETV3L (Homo sapiens, UniProt Q6ZN32 1-361).
T7 sequence: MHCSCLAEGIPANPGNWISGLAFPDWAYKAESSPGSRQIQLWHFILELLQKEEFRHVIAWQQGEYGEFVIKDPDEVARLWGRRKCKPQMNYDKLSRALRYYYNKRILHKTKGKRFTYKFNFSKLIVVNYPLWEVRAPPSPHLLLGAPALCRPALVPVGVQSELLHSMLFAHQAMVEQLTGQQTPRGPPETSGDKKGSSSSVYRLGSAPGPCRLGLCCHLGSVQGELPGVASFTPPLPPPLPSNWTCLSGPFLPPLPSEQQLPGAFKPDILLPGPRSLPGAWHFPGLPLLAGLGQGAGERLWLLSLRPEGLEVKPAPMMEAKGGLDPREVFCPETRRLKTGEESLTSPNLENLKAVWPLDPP
Particulars: protein: recombinant; tags: N-terminal GST; dsDNA, one strand shown. In a few lines: as §1

In a further assay the target is T8, ETS2 (Homo sapiens, UniProt P15036 1-469).
T8 sequence: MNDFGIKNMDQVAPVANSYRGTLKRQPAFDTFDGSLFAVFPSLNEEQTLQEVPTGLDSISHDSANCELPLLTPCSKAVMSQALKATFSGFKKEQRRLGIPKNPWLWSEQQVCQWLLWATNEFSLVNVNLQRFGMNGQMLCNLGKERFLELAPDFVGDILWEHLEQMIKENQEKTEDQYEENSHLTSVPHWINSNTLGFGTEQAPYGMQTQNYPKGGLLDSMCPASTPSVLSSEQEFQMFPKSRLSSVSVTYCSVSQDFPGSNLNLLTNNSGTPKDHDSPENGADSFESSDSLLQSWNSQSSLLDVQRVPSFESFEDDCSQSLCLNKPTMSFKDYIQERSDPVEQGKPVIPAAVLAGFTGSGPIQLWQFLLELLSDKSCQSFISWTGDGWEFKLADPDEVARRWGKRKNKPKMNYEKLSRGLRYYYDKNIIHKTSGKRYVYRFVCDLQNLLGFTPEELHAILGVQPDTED
Conditions: protein: recombinant; tags: N-terminal GST; dsDNA, one strand shown. The essentials:
as §1

The next assay deals with T9, SPDEF (Homo sapiens, UniProt O95238 1-335).
T9 sequence: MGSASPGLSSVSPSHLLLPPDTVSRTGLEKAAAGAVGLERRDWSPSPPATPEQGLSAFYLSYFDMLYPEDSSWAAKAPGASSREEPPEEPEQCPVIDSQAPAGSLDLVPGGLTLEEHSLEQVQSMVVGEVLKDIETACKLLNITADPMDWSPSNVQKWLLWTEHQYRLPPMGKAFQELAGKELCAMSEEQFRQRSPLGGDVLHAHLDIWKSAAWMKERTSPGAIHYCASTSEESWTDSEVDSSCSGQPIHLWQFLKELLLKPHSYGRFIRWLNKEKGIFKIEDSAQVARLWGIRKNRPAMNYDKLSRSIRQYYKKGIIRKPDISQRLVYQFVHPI
Conditions: protein: recombinant; tags: N-terminal GST; dsDNA, one strand shown. The essentials:
as §1

The target in another assay is T10, ETV7 (Homo sapiens, UniProt Q9Y603 1-341).
T10 sequence: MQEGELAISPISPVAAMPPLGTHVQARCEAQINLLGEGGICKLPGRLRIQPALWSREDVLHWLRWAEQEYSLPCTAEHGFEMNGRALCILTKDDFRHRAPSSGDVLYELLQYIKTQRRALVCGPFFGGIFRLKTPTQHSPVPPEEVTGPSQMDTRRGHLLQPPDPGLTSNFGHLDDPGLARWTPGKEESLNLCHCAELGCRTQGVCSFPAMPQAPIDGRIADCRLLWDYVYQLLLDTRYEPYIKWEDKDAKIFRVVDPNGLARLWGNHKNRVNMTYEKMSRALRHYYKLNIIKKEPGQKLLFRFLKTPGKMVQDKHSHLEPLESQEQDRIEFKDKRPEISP
Particulars: protein: recombinant; tags: N-terminal GST; dsDNA, one strand shown. The essentials:
as §1

Another assay has as its target T11, ELF5 (Homo sapiens, UniProt Q9UKW6-2 1-255).
T11 sequence: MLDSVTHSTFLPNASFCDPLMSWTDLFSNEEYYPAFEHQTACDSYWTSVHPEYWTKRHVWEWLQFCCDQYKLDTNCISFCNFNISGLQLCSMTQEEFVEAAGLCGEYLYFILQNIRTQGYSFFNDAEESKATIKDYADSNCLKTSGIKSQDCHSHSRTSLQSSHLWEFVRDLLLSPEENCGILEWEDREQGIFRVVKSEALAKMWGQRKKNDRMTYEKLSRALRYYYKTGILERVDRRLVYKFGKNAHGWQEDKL
Conditions: protein: recombinant; tags: N-terminal GST; dsDNA, one strand shown. In a few lines:
as §1

A further assay addresses T12, ETV3 (Homo sapiens, UniProt P41162-2 1-143).
T12 sequence: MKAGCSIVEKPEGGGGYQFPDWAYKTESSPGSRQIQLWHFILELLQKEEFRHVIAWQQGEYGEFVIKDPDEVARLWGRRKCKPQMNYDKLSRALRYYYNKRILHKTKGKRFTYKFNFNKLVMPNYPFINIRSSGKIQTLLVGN
Particulars: protein: recombinant; tags: N-terminal GST; dsDNA, one strand shown. The essentials:
as §1

The target in the next assay is ETV6 (Homo sapiens, UniProt P41212 1-452). Conditions: protein: recombinant; tags: N-terminal GST; dsDNA, one strand shown. The essentials:
as §1

ETV5, sequence (P41161 whole entry): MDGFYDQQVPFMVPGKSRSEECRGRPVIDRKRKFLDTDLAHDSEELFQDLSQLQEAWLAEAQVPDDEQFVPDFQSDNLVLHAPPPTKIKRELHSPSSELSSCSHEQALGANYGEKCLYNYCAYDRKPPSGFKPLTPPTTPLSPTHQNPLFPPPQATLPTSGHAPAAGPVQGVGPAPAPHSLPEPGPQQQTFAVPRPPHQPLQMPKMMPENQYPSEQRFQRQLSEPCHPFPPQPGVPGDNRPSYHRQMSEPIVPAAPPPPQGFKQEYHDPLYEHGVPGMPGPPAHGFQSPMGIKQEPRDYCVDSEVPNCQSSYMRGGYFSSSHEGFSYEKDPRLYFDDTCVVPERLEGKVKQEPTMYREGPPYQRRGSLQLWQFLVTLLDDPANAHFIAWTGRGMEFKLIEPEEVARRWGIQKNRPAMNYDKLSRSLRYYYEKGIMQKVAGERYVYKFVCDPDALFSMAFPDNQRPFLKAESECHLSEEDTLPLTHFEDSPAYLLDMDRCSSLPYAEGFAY
ETV1, sequence (P50549 whole entry): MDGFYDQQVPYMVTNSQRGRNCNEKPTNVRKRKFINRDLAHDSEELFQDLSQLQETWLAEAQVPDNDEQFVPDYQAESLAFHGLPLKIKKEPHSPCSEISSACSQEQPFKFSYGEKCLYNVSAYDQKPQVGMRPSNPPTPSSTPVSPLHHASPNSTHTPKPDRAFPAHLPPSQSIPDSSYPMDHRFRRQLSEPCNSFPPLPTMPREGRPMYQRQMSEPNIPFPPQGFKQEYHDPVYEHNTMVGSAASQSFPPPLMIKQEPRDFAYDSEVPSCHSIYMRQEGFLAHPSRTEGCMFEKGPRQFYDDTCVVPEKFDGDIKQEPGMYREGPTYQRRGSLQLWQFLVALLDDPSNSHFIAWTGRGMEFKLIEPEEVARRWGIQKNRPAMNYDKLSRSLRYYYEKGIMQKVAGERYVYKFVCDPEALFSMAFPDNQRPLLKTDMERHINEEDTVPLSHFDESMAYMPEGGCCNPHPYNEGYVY
HSF1, sequence (Q00613 whole entry): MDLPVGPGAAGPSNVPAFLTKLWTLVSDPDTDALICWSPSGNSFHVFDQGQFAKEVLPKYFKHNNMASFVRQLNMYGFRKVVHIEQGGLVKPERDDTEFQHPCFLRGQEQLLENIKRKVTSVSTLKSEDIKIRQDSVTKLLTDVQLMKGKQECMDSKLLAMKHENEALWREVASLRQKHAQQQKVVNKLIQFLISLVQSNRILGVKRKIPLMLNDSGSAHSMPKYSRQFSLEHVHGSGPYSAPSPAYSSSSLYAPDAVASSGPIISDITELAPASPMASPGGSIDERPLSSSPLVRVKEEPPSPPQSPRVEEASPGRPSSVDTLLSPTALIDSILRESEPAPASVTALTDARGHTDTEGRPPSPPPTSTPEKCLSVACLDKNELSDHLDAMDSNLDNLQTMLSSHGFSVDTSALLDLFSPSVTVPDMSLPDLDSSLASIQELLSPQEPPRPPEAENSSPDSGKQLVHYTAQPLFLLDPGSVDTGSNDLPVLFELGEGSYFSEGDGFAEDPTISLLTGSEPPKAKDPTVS
CRX, sequence (O43186 whole entry): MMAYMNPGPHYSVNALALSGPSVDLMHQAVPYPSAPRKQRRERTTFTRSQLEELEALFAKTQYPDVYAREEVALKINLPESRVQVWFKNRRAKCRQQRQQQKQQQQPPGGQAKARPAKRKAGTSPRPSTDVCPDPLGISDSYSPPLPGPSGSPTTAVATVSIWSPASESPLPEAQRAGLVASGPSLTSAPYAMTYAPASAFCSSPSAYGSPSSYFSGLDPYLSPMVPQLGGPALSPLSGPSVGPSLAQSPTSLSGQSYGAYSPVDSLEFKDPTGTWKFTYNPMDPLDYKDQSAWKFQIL
ETV6, sequence (P41212 whole entry): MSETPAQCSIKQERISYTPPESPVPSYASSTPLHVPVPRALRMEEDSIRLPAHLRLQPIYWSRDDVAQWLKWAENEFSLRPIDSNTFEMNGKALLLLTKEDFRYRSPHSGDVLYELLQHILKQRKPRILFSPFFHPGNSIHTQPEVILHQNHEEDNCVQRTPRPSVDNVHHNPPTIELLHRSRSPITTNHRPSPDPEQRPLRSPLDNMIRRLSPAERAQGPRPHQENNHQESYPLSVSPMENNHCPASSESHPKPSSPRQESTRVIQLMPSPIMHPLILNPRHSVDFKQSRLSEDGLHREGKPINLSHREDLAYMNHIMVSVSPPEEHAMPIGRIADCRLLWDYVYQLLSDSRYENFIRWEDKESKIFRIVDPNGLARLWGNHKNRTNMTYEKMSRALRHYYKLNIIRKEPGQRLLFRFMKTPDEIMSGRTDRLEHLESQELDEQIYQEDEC
ELF4, sequence (Q99607 whole entry): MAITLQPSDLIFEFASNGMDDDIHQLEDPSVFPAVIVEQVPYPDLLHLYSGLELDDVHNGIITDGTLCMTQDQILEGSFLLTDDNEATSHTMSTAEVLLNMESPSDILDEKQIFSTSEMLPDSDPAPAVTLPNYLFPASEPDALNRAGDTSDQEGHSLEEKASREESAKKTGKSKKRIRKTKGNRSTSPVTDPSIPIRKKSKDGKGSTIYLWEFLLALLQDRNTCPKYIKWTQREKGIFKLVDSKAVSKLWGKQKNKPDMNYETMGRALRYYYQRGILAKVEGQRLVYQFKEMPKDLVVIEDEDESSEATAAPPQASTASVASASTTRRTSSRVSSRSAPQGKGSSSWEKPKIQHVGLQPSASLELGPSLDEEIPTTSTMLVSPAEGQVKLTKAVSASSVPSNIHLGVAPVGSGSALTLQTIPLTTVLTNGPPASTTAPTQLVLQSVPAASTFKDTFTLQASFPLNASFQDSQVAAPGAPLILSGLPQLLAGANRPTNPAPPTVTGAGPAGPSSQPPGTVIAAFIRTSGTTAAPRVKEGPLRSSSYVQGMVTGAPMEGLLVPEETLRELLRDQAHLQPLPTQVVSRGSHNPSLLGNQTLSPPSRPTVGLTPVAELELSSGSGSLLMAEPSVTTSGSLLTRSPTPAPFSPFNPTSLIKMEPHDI

For CCTTTC, the binding signal in the assay with FEV was 1.71 fold enrichment (6-mer frequency, TF over GST control); with ETV5, 1.51 fold enrichment (6-mer frequency, TF over GST control); in the assay with HSF1, 1.43 fold enrichment (6-mer frequency, TF over GST control); in the assay with SPIC, 1.65 fold enrichment (6-mer frequency, TF over GST control); with ELF4, 1.68 fold enrichment (6-mer frequency, TF over GST control); in the assay with ELK4, 1.64 fold enrichment (6-mer frequency, TF over GST control). In addition, the binding signal with ETV2 was 1.56 fold enrichment (6-mer frequency, TF over GST control); in the assay with ELF3 it was 1.42 fold enrichment (6-mer frequency, TF over GST control); with CRX, 1.27 fold enrichment (6-mer frequency, TF over GST control); with ETV1 it was 1.5 fold enrichment (6-mer frequency, TF over GST control); with ERF, 1.62 fold enrichment (6-mer frequency, TF over GST control); with ETV3L, 1.54 fold enrichment (6-mer frequency, TF over GST control). For the same sequence, the binding signal with ETS2 was 1.59 fold enrichment (6-mer frequency, TF over GST control); with SPDEF, 1.5 fold enrichment (6-mer frequency, TF over GST control); with ETV7, 1.39 fold enrichment (6-mer frequency, TF over GST control); with ELF5, 1.75 fold enrichment (6-mer frequency, TF over GST control); with ETV3, 1.62 fold enrichment (6-mer frequency, TF over GST control); with ETV6, 1.62 fold enrichment (6-mer frequency, TF over GST control).
